We go through 20 molecules from PubChem BioAssay (NCATS).

Each structure is given as a SMILES string. Records with an inconclusive call do not appear. The source made the active and inactive calls. The call rests on the fitted dose curve; in most records, active means well fitted curve in the direction sought with a large enough effect; inconclusive means small, poorly fitted or top-dose-only effect, or another doubt; inactive means no such curve, though single readings can be large; an effect the other way counts as inactive or inconclusive.

Assay [1] concerns the target Luciferin 4-monooxygenase (Photinus pyralis) (UniProt P08659). Briefly: Biochemical firefly luciferase enzyme assay for NPC (AID 624030). Further: nearly all actives have a fitted effect of over 70% in size. Further: potency means the concentration at half of the fitted maximal effect. The procedure, abridged: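 Purified P. pyralis luciferase at 10 nM in 50 mM Tris Acetate (final), luminescence read within 5 minutes of enzyme addition to compounds. Activity normalised to PTC124 versus DMSO; concentration-response curves classed by r2, magnitude and activity.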

Assay [2] in a line: S16 Schwann cell viability assay (CellTiter-Glo assay) (AID 624031).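 Further: native untransfected S16 rat Schwann cells; nearly all actives have a fitted effect of over 70% in size.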 The procedure, abridged: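 Parental S16 cells, 24 h compound, 37 °C. ATP-luminescence viability; DMSO = 0% activity, empty wells as reference; curves classified by fit quality and efficacy.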
On the technique in general: ATP-based viability assays read luminescence as a measure of living cells.

Assay [3] can be described thus: S16 Schwann cell PMP22 intronic element firefly luciferase assay (AID 624032). Further: nearly all actives have a fitted effect of over 30% in size. Further: potency means the concentration at half of the fitted maximal effect. A digest of the protocol:
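Rat S16 Schwann cells stably carrying firefly luciferase driven by a PMP22 intronic element, in 10% FBS, treated 24 h at 37 C. ONE-Glo luminescence normalized to PTC124 control and DMSO (0%); curves classed by r2, magnitude and activity.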

For another assay, the system named is 7G8. Briefly: qHTS profiling for inhibitors of Plasmodium falciparum proliferation (AID 504749). Further: nearly all actives have a fitted effect of over 60% in size. Further: potency means the concentration at half of the fitted maximal effect. Particulars: P. falciparum in erythrocytes, SYBR Green DNA, 72 h; series mostly up to 12.8 µM. The procedure, abridged: (§1)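 Readout was DNA-dye fluorescence from lysed cultures, ex 485/em 535 nm. Parasitized red cells had grown 72 h with compound; data scaled between 0.29 uM artemisinin and DMSO wells and corrected using vehicle-only plates.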
A general note: qHTS replaces the single test concentration by a dilution series.

Another assay deals with CP215. The description is as above. Particulars: P. falciparum in erythrocytes, SYBR Green DNA, 72 h; series mostly up to 12.8 µM. The procedure, abridged: as §1
A further assay deals with DIV14. The assay is described as above. Particulars: P. falciparum in erythrocytes, SYBR Green DNA, 72 h; series mostly up to 12.8 µM. A digest of the protocol:
as §1

For the next assay, the system named is GB4. Described as above. To be noted: P. falciparum in erythrocytes, SYBR Green DNA, 72 h; series mostly up to 12.8 µM. The procedure, abridged:
as §1

The test system of the next assay is W2. The assay is described as above. To be noted: P. falciparum in erythrocytes, SYBR Green DNA, 72 h; series mostly up to 12.8 µM. The procedure, abridged:
as §1

Assay [4] concerns the target Cytochrome P450 3A4 (Homo sapiens) (UniProt P08684). Briefly: qHTS Assay for Inhibitors and Substrates of Cytochrome P450 3A4 (AID 884). Further: nearly all actives have a fitted effect of over 50% in size. A digest of the protocol: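 20 nM human CYP3A4 with 25 uM Luciferin-PPXE (at KM) in 200 mM KPO4, preincubated 10 min with compound; NADPH regeneration started a 60 min RT reaction. Luciferin detected by luminescence, normalized to 57 uM ketoconazole as full inhibition.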

For assay [5], the target named is DNA dC->dU-editing enzyme APOBEC-3G (Homo sapiens) (UniProt Q9HC16). Briefly: qHTS for inhibitors of Vif-A3G interactions: Validation (AID 588379). The procedure, abridged: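 HeLa cells stably expressing Vif and A3G-eYFP, 700 cells/well, incubated overnight at 37 deg C, then exposed to compound overnight at 37 deg C. Inhibition of Vif-mediated degradation read as increased yellow fluorescence (Ex 488/Em 500-530) by laser-scanning cytometry.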

In assay [6] the target is Cytochrome P450 3A4 (Homo sapiens) (UniProt P08684). Briefly: qHTS Assay for Activators of Cytochrome P450 3A4 (AID 885). Further: nearly all actives have a fitted effect of over 65% in size. The procedure, abridged: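 Human CYP3A4 (20 nM) with Luciferin-PPXE at 25 uM (its KM) in 200 mM KPO4; 10 min compound preincubation, then NADPH regeneration and 60 min reaction at RT. Luciferin read by luminescence; normalized to 57 uM ketoconazole full inhibition.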

The subject of a further assay is DFO2036. Briefly: qHTS profiling for inhibitors of Plasmodium falciparum proliferation (AID 504749). Further: nearly all actives have a fitted effect of over 60% in size. Further: potency means the concentration at half of the fitted maximal effect. Particulars: P. falciparum in erythrocytes, SYBR Green DNA, 72 h; series mostly up to 12.8 µM. The procedure, abridged:
as §1

Sequence of Cytochrome P450 3A4 (Homo sapiens) (P08684 whole entry, looked up): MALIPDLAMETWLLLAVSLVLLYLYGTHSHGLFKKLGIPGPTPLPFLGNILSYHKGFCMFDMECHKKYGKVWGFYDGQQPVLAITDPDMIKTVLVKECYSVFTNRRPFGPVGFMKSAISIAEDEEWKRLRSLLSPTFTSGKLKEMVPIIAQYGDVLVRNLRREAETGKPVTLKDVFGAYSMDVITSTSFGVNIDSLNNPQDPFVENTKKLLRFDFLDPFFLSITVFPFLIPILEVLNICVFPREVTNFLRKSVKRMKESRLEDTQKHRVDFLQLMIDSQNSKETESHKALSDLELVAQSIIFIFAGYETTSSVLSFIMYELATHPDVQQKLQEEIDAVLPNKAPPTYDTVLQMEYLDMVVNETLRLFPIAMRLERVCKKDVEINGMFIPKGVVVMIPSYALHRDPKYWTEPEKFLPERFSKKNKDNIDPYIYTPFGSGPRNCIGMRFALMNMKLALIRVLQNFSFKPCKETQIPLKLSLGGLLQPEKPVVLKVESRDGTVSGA
Sequence of Luciferin 4-monooxygenase (Photinus pyralis) (P08659 whole entry, looked up): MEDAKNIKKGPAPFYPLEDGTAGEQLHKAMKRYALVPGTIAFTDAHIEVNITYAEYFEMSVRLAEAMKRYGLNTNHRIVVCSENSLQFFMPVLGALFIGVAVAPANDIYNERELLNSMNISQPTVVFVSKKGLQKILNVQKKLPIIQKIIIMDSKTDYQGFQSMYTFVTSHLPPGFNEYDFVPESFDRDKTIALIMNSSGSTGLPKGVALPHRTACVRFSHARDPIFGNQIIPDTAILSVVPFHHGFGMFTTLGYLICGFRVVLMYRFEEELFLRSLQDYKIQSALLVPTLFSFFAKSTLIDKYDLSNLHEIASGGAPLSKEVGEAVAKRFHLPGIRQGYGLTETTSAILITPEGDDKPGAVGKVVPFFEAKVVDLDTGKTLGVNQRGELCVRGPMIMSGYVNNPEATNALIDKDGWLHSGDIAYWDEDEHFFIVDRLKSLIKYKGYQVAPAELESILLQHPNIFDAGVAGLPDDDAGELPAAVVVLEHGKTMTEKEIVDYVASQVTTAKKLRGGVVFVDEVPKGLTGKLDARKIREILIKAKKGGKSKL
Sequence of DNA dC->dU-editing enzyme APOBEC-3G (Homo sapiens) (Q9HC16 whole entry, looked up): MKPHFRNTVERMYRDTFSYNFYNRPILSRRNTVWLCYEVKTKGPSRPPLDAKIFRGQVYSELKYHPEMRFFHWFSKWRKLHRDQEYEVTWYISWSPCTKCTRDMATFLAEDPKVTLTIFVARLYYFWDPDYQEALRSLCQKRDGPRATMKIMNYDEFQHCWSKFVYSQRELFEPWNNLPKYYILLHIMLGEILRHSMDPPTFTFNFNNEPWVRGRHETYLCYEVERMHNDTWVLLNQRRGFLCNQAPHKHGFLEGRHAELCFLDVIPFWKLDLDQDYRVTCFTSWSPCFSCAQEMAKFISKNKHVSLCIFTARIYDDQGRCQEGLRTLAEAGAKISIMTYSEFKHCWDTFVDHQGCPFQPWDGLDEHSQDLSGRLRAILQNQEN

As for `CCC(CCC(C)C1CCC2C3CC=C4CC(O)CC[C@@]4(C)C3CC[C@@]12C)C(C)C` (stereo partly drawn), the Potency entry (in assay [1]; in assay [3]; in the assay with 7G8; in the assay with CP215; with DIV14; in the assay with GB4) was “inactive” throughout. Also, the Potency result in the assay on W2 was “inactive”. Moreover, the outcome in assay [2] was inactive.

`O=c1[nH]c(=O)n([C@@H]2O[C@H](CO)[C@@H](O)[C@H]2O)cc1Br`: the Potency result in assay [4] is “inactive”. In addition, the outcome in [5] was inactive.

Turning to `CCC(=O)O[C@@]1(C(=O)CCl)C(C)CC2C3CCC4=CC(=O)C=C[C@@]4(C)[C@]3(F)C(O)C[C@]21C` (stereo partly drawn), the Potency entry in [6], in assay [1] and in assay [3] was “inactive” in each case. In addition, the molecule was classed as inactive in assay [2]. For the same molecule, the Potency in the assay on 7G8 was 3.98 µM (active); with DFO2036, 10 µM (active); in the assay with DIV14 it was 13.5 µM (active); in the assay on GB4 it was 12 µM (active); with W2, 5.36 µM (active).

With `Nc1nc2ncc(CNc3ccc(C(=O)NC(CCC(=O)O)C(=O)O)cc3)nc2c(=O)[nH]1` (stereo not drawn), the Potency entry (in [4]; in assay [1]; in [3]; in the assay with 7G8; in the assay on DFO2036; with GB4) was “inactive” in each case. In addition, the Potency result in the assay with W2 is “inactive”. Further, in [2], the molecule was called inactive.

As to `C[C@H]1C[C@]2(O[C@@H]2C)C(=O)O[C@@H]2CCN(C)C/C=C(/COC(=O)[C@]1(C)O)C2=O`, in assay [5], the outcome was inactive.

In the case of `C[C@H](CCC(=O)O)[C@H]1CC[C@H]2[C@H]3C(C[C@H](O)[C@]12C)[C@@]1(C)CC[C@@H](O)C[C@H]1C[C@H]3O` (stereo partly drawn), in [5], the molecule was called inactive.

Turning to `OCC1OC(n2cnc3c(=S)nc[nH]c32)C(O)C1O` (stereo not drawn), the Potency entry (in [4]; in assay [1]; with CP215; in the assay on DFO2036; in the assay with DIV14) was “inactive” throughout. Also, in [2], the result was inactive. Besides, the Potency in assay [3] is 2.87 µM (active).

Regarding `CCCCCCCCCc1ccc(OCCOCCOCCOCCOCCOCCOCCOCCOCCO)cc1`, the Potency result (in [1]; with DFO2036) was “inactive” in each case. The Potency was 12.6 µM (active) with 7G8 and 15.1 µM (active) in the assay with W2.

`C[C@]12CCC(=O)C=C1CCC1C2C(=O)C[C@]2(C)C1CC[C@]2(O)C(=O)CO` (stereo partly drawn): the Potency result (in [4]; in assay [1]; in assay [3]; in the assay with 7G8; with CP215; in the assay on GB4) was “inactive” in each case. Further, the Potency result with W2 was “inactive”. Besides, the molecule was called inactive in [2].

As to `CC1(C)S[C@H]2C(NC(=O)[C@@H](N)c3ccc(O)cc3)C(=O)N2[C@@H]1C(=O)O` (stereo partly drawn), the Potency result (in [4]; in assay [1]; in assay [3]; in the assay on 7G8; in the assay with CP215; with DFO2036) was “inactive” in each case. In addition, the Potency result with DIV14, in the assay on GB4 and in the assay on W2 was “inactive” each time. Further, in assay [2], the call was inactive.

Take `CCC(C)C(=O)OC1CC(O)C=C2C=CC(C)C(CCC(O)CC(O)CC(=O)O)C21` (stereo not drawn): the Potency result (in [4]; in assay [1]; in assay [3]; with CP215; in the assay with DFO2036; in the assay on DIV14) was “inactive” throughout. In addition, the Potency result with GB4 and in the assay with W2 was “inactive” in each case. Moreover, the molecule was classed as inactive in assay [2].

Consider `N[C@H](Cc1ccc(O)cc1)C(=O)O`, for which, in [5], the outcome was inactive.

As for `CC(=O)O[C@@]1(C(C)=O)CCC2C3CC(C)C4=CC(=O)CC[C@@]4(C)C3CC[C@]21C` (stereo partly drawn), the Potency result (in assay [6]; with CP215; in the assay with DIV14; in the assay on GB4; with W2) was “inactive” throughout. Moreover, the Potency with 7G8 is 7.94 µM (active).

In the case of `COc1ccc(-c2cc(=O)c3c(O)cc(O[C@H]4OC(COC5OC(C)C(O)C(O)[C@H]5O)C(O)C(O)C4O)cc3o2)cc1O` (stereo partly drawn), the Potency entry (in [4]; in [1]; in assay [3]; with 7G8; with CP215; with DFO2036) was “inactive” each time. For the same molecule, the Potency entry with DIV14 and with GB4 was “inactive” in each case. The outcome in [2] was inactive.

`CC[C@H](CC[C@@H](C)C1CC[C@H]2[C@@H]3CC=C4C[C@@H](O)CC[C@]4(C)[C@H]3CC[C@]12C)C(C)C` (stereo partly drawn): the result in assay [5] was inactive.

`CC(=O)OCC(=O)[C@@]12OC3(CCCC3)OC1CC1C3CCC4=CC(=O)C=C[C@@]4(C)[C@]3(F)C(O)C[C@]12C` (stereo partly drawn): the Potency result in assay [1] and in assay [3] was “inactive” in each case. The molecule was classed as inactive in [2]. In addition, the figures for the Potency with 7G8 and in the assay on W2 were 11.2 µM (active) and 10.7 µM (active), respectively.

For the molecule `C=Cc1c(C)/c2[n-]/c1=C\c1[n-]c(c(CC)c1C)/C=c1\[n-]c3c(c1C)C(=O)C(C(=O)[O-])C=3c1[n-]c(c(C)c1CCC(=O)[O-])\C=2.[Cu].[Na+].[Na+]` (stereo not drawn), the Potency result (in [6]; in assay [3]; in the assay with DFO2036) was “inactive” throughout. In addition, the values for the Potency (in assay [1]; with W2) were 32.2 µM (active) and 12 µM (active), respectively. The result in assay [2] was inactive.

In the case of `C[C@@]12CCC(=O)C=C1C=CC1C2CC[C@]2(C)C1CC[C@@]21CCC(=O)O1` (stereo partly drawn), the Potency result (in assay [4]; in [1]; with CP215; in the assay with DFO2036; with GB4; in the assay on W2) was “inactive” each time. For the same molecule, the call in assay [2] was inactive.

For `CCC1OC(=O)CC(O)C(C)[C@@H](O[C@@H]2OC(C)[C@H](O[C@@H]3C[C@@](C)(O)C(O)C(C)O3)C(N(C)C)C2O)[C@H](CC=O)CC(C)C(=O)/C=C/C(C)=C/[C@@H]1COC1OC(C)C(O)C(OC)[C@@H]1OC` (stereo partly drawn), the Potency result in assay [4], in assay [1] and in assay [3] was “inactive” each time. Further, in [2], the result was inactive. Also, the Potency with W2 was 0.849 µM (active).

In the case of `O=C(O)C1=C[C@@H](O)[C@@H](O)[C@H](O)C1`, the outcome in assay [5] was inactive.
